Shn3 inh set2 = reduction of Shn3 3'UTR firefly luciferase signal, primary screen, Schnurri-3 inhibitor project, cell-based, Clone20 osteoblasts, set 2; Clone20 osteoblast Shn3 3'UTR firefly luciferase, 24 h; AID 588674, 2011; inhibition, % at 12.5 µM; 0.52% of 360,000 active;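 active = mean inhibition of at least 75% with every replicate also reaching 75%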;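 note: 0% = median of neutral control wells and 100% = pilot-screen positive control compound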
Peg3 prom inh-1 = Peg3 promoter-driven luciferase inhibitors, primary screen, cell-based, HeLa, luciferase luminescence; HeLa PEG-Prom luciferase reporter, overnight; inhibition, % at 20 µM; 1.7% of 360,000 active; AID 588405, 2011;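 active = inhibition of at least 50% at 20 µM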
MITF TRPM1 inh = inhibitors of MITF-dependent TRPM1 promoter reporter, primary screen, cell-based, SK-MEL-5, single point, luciferase; SK-MEL-5 TRPM1 promoter luciferase, 24 h; inhibition, % at 12.5 µM; 0.83% of 330,000 active; AID 488899, 2010;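 active = mean inhibition across replicates of 60% or more, whatever share of single replicates reaches that level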
TWEAK Fn14 block = inhibitors of TWEAK-Fn14 signaling, primary screen, luciferase reporter cells, uHTS; TWEAK-stimulated Fn14 reporter cells, luciferase luminescence, 8 h; inhibition, % at 10 µM; 2% of 360,000 active; AID 1159606, 2016; in the data active = inhibition above about 50%
EBV LMP1 NFkB = EBV LMP1-driven NF-kappaB luciferase reporter inhibitors, primary screen, cell-based, luminescence, single point; LMP1-induced NF-kappaB luciferase reporter cells; inhibition, % at 12.5 µM; 0.69% of 350,000 active; AID 504558, 2011; in the data active = inhibition above about 41%;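 note: 0% = neutral control wells and 100% = reference inhibitor control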
TROY signal inh = inhibitors of TROY-driven NF-kB signaling, primary screen, Q293 LMP1-TROYcd cells, NF-kB luciferase, uHTS | 0.98% of 360,000 active | inhibition, % at 10 µM | Q293 LMP1-TROYcd NF-kB luciferase reporter, 4 h;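 active = compounds whose plate-normalised and pattern-corrected inhibition of the luciferase reporter signal at the single screening dose is 50% or more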
Peg3 prom inh-2 = Peg3 promoter reporter inhibitors, retest, confirmation, cell-based, HeLa, luciferase reporter, single concentration; 84% of 1,300 active; inhibition, % at 20 µM; HeLa PEG-Prom luciferase reporter, luminescence, overnight; shares compounds with Peg3 prom inh-1;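 active = at 20 µM dose, 40% or more inhibition averaged across four replicates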
* hit, by the source's call; . = not tested or not shown. Rows were chosen to be rich in hits. Some 4.1% of all compounds tested hit in one or more screens of this group.

SMILES | Shn3 inh set2 | Peg3 prom inh-1 | MITF TRPM1 inh | TWEAK Fn14 block | EBV LMP1 NFkB | TROY signal inh | Peg3 prom inh-2
CCN(CC)C(=O)c1ccc(NC(=O)Nc2ccccc2F)cc1 | 17 | 56* | 30 | 72* | 51* | 76* | 45*
CC(=O)Nc1ccc(S(=O)(=O)N2Cc3cnnn3-c3ccccc3C2C#N)cc1 (configuration not stated) | -3 | -1 | -5 | 1 | 1 | -3 | .
O=Cc1cn(Cc2ccc(F)cc2)c2ccccc12 | 6 | 78* | -4 | 22 | 10 | 11 | 69*
O=[N+]([O-])NC1=NCCN1Cc1ccc(Cl)nc1 | -3 | 18 | 8 | -5 | -3 | 9 | .
O=C1NC(=S)NC(=O)C1=Cc1cccc2cc3ccccc3cc12 | 99* | 107* | 98* | 0 | 7 | -28 | 100*
O=C(CSC1c2ccccc2-c2ccccc21)N/N=C/c1ccccc1O | 70 | 55* | 43 | 23 | 29 | -49 | 64*
C[C@]12CCC3C(CC[C@H]4C[C@H](O)CC[C@]34C)C1[C@@H](O)C[C@@H]2O (some centres not stated) | -14 | 7 | -2 | 5 | -2 | 9 | .
CCC1C(c2ccccc2)NC(c2ccccc2)CC1(O)c1ccc(F)cc1 (configuration not stated) | 13 | -5 | -8 | 5 | 7 | 15 | .
COc1ccc(C(c2nnnn2-c2c(C)cccc2C)N2CCC(n3c(=O)[nH]c4ccccc43)CC2)cc1 (configuration not stated) | 2 | 59* | . | 10 | . | 14 | 48*
CC(=O)O[C@H]1CC[C@@]2(C)C(=CC[C@@H]3[C@@H]2CC[C@]2(C)C(=O)CC[C@@H]32)C1 | 72 | 7 | -7 | -19 | 10 | 4 | .
CN1CCc2cc3c(c4c2C1Cc1ccccc1-4)OCO3 (configuration not stated) | 16 | 71* | 12 | 6 | 0 | -18 | 27
Cc1ccc(N2C(=O)NC(=O)/C(=C/C=C/c3ccco3)C2=O)cc1 | 78 | 86* | 73* | 18 | -8 | 3 | 35
